From PubChem BioAssay (Tox21)
Records with an inconclusive call do not appear. Activity calls are given as the source filed them. Unless noted, calls follow the shape of the dose curve; as a rule, active = well fitted curve in the direction sought with a large enough effect in the repeat runs; inconclusive = weak or mixed curves; inactive = no such curve, though single readings can be large; an effect the other way counts as inactive or inconclusive.

How the values were obtained:
[1] = target: Retinoic acid receptor RXR-alpha (Homo sapiens) (UniProt P19793); assay: qHTS assay to identify small molecule agonists of the RXR signaling pathway (AID 1159527; calls by dose curve; also: nearly all actives have a fitted effect of over 35% in size)
Retinoic acid receptor RXR-alpha (Homo sapiens), sequence (P19793 whole entry, looked up): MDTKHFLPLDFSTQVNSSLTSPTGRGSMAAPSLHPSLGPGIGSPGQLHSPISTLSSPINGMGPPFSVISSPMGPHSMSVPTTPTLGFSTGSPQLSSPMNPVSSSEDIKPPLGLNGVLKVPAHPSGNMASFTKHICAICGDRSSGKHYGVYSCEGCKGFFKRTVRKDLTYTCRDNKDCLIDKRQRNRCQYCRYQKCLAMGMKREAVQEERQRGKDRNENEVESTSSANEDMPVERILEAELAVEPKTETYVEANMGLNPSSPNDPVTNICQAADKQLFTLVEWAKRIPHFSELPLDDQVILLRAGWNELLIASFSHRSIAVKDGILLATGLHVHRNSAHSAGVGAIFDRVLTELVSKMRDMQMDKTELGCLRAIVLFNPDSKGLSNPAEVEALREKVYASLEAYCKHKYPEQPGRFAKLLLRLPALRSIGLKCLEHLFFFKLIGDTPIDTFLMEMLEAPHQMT
Outline: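 qHTS of the Tox21 10K library in GeneBLAzer RXR-alpha HEK 293T cells carrying a beta-lactamase reporter […]; 16 hr treatment, 9-cis retinoic acid as agonist control, FRET read-out.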

[2] = qHTS assay to identify small molecule agonists of the RXR signaling pathway - cell viability counter screen (AID 1159529); also: series mostly up to about 77 µM; nearly all actives have a fitted effect of over 50% in size
Outline: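 Cell viability is measured by CellTiter-Glo luminescence, 30 min at room temperature, in wells already read for beta-lactamase. Engineered HEK 293T cells (RXR-alpha-UAS-bla) are dosed 16 hr at 37 C. Tetraoctyl ammonium bromide serves as positive control.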

[3] = qHTS assay to identify small molecule antagonists of the retinoid acid receptor (RAR) signaling pathway - cell viability counter screen (AID 1159551); also: nearly all actives have a fitted effect of over 35% in size
Outline: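 Retinol-stimulated (1 uM final) C3RL4 cells, compound 6 h, 37 C; readout CellTiter-Glo luminescence (ATP) after 30 min RT incubation.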

[4] = qHTS assay to identify small molecule antagonists of the retinoic acid receptor (RAR) signaling pathway (AID 1159552; also: nearly all actives have a fitted effect of over 50% in size)
Outline: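 Quantitative HTS in C3RL4 RARE-luciferase reporter cells. Compounds were added with 1 uM (final) retinol; luminescence was read after 6 hr.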

[5] = qHTS assay to identify small molecule antagonists of the estrogen related receptor (ERR) signaling pathway from Tox21 library - cell viability counter screen (AID 1224834); also: nearly all actives have a fitted effect of over 30% in size
Outline: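 After 17.5 h of compound exposure at 37 C, ERR cells are incubated with CellTiter-Fluor for 30 min and fluorescence intensity serves as the viability measure.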

[6] = qHTS assay to identify small molecule agonists of the constitutive androstane receptor (CAR) signaling pathway - cell viability counter screen (AID 1224836); also: series mostly up to about 92 µM; nearly all actives have a fitted effect of over 45% in size
Outline: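 Counter screen multiplexed with the CAR reporter readout: HepG2 cells co-transfected with hCAR and the CYP2B6-2.2kb construct receive a 15-concentration compound series and 0.75 uM PK11195 (final), then CellTiter-Fluor fluorescence is read after 23 h.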

[7] = target: Nuclear receptor subfamily 1 group I member 3 (Homo sapiens) (UniProt Q14994); assay: qHTS assay to identify small molecule antagonists of the constitutive androstane receptor (CAR) signaling pathway (AID 1224838);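 also: HepG2 cells stably expressing hCAR with CYP2B6 luciferase reporter stimulated by CITCO; nearly all actives have a fitted effect of over 40% in size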
Nuclear receptor subfamily 1 group I member 3 (Homo sapiens), sequence (Q14994 whole entry, looked up): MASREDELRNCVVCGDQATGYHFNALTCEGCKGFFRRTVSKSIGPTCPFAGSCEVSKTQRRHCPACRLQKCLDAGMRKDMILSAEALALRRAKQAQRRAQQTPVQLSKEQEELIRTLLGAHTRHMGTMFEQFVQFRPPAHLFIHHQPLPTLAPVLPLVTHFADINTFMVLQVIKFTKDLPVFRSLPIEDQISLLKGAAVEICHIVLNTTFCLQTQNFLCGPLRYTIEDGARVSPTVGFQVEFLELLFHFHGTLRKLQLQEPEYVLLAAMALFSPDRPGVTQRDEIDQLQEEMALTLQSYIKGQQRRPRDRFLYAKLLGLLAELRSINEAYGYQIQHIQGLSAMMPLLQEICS
Outline: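 Cell line: HepG2 double-stable for hCAR and CYP2B6-2.2kb reporter. Agonist: CITCO, 50 nM final. Compounds: 15 concentrations, 24 h, 37 C. Detection: ONE-Glo luminescence.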

[8] = qHTS assay to identify small molecule antagonists of the estrogen related receptor signaling pathway with the pleiotropic PPARgamma coactivator (PGC) from Tox21 10K library - cell viability counter screen (AID 1224840; active = well fitted cell-killing curve with a large enough effect in the repeat runs, not every such curve was filed as active; also: nearly all actives have a fitted effect of over 40% in size)
Outline: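 Following seeding of 2,000 PGC/ERR cells/well and 6 hours' incubation, test compounds were delivered in DMSO. The plates then sat 17.5 hours at 37 C before a fluorogenic live-cell protease reagent (CellTiter-Fluor) was read after 30 min.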

[9] = target: Thyrotropin receptor (Homo sapiens) (UniProt P16473); assay: qHTS assay to identify small molecule agonists of the thyroid stimulating hormone receptor (TSHR) signaling pathway (AID 1224843; calls by dose curve; also: nearly all actives have a fitted effect of over 45% in size)
Thyrotropin receptor (Homo sapiens), sequence (P16473 whole entry, looked up): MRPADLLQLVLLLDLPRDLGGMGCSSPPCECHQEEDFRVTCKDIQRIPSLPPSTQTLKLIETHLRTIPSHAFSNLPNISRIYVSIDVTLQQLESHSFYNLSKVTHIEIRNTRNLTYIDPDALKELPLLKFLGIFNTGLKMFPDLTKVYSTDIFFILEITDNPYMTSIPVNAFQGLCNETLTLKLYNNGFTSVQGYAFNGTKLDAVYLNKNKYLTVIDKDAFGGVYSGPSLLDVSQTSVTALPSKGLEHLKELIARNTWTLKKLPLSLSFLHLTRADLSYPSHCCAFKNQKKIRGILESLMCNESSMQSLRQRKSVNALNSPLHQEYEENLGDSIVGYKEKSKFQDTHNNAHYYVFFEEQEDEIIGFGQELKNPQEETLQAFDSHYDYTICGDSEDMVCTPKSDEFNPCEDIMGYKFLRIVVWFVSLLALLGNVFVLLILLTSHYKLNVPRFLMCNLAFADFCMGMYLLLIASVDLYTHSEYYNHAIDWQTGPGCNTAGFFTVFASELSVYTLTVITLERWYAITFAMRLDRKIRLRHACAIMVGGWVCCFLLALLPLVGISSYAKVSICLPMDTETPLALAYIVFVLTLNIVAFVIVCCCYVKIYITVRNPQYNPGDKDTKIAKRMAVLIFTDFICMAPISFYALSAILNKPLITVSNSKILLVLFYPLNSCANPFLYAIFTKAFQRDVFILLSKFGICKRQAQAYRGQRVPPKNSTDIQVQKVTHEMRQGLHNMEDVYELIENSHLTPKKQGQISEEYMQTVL
Outline: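 HEK293 cells stably bearing the thyrotropin receptor were plated at 800 cells/well and challenged with compound (30 min, RT). Accumulated cAMP was quantified via cAMP-d2 competing for cryptate-tagged antibody.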

[10] = qHTS assay to identify small molecule agonists of the hypoxia (HIF-1) signaling pathway - cell viability counter screen (AID 1224844; calls by dose curve; also: nearly all actives have a fitted effect of over 50% in size)
Outline: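 Cells (HRE-bla ME-180, 2,000 per well) sat 5 hrs at 37C, got compound for 17 hrs, were read for CCF4-AM FRET, and were finally lysed with CellTiter-Glo for a 30 min room-temperature luminescence read.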

[11] = qHTS assay to identify small molecule agonists of H2AX (AID 1224845; active = well fitted activation curve with a large enough effect in the signal ratio in the repeat runs, not every such curve was filed as active; the % refers to the signal ratio)
Outline: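 Phospho-H2AX Ser139 measured by HTRF (ex 320 nm; em 665 and 620 nm) after 24 hr antibody incubation. Compounds, 15 concentrations, 0.76% DMSO, were applied to CHO-K1 cells for 3hr at 37C before lysis.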

[12] = qHTS assay to identify small molecule agonists of the hypoxia (HIF-1) signaling pathway (AID 1224846; active = well fitted activation curve with a large enough effect in the signal ratio in the repeat runs, not every such curve was filed as active; the % refers to the signal ratio)
Outline: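 A low-serum medium (0.5% dialyzed FBS) holding 2,000 HRE-bla ME-180 cells per well is preincubated for 5 hrs, dosed with compounds by pintool, and kept a further 17 hrs at 37C, 5% CO2 before CCF4-AM FRET detection of beta-lactamase.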

[13] = qHTS assay to identify small molecule agonists of H2AX - cell viability counter screen (AID 1224847; calls by dose curve; also: top concentration of the series differs between compounds; nearly all actives have a fitted effect of over 30% in size)
Outline: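 We seed wild-type CHO-K1 cells overnight, treat them for 3 hr at 37C with compounds in 15-concentration series, and quantify remaining viability by CellTiter-Glo luminescence.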

[14] = qHTS assay to identify small molecule agonists of the retinoic acid receptor (RAR) signaling pathway (AID 1159553)
Outline: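 Reporter readout comes from luciferase under RARE control in C3RL4 cells; compound exposure lasts 6 hr at 37 C in 5% CO2, and luminescence is recorded following a 30 min room-temperature incubation with reagent.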

[15] = target: Luciferin 4-monooxygenase (Photinus pyralis) (UniProt P08659); assay: qHTS assay to identify small molecule inhibitors of firefly luciferase (AID 1224835); also: series mostly up to about 120 µM; nearly all actives have a fitted effect of over 25% in size
Luciferin 4-monooxygenase (Photinus pyralis), sequence (P08659 whole entry, looked up): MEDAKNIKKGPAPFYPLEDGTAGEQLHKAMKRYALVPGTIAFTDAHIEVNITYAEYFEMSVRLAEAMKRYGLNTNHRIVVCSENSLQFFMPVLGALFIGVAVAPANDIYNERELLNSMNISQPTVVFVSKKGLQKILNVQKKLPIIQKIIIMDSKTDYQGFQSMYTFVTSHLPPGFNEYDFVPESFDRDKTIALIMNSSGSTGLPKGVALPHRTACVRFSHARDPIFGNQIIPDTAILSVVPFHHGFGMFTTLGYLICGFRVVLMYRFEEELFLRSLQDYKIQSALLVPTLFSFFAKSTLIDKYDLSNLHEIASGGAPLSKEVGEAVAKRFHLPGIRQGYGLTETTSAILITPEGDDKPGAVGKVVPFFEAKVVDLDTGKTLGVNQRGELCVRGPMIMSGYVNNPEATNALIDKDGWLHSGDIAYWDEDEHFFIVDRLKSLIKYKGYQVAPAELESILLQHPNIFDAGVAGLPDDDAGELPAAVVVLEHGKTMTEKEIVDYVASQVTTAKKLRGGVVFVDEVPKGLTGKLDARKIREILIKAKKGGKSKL
Outline: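 Inhibition of purified Photinus luciferase is measured by luminescence. Substrate levels (D-luciferin, ATP) sit at their KM values. Each compound is tested in a concentration series.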

[16] = qHTS assay to identify small molecule antagonists of the constitutive androstane receptor (CAR) signaling pathway - cell viability counter screen (AID 1224837); also: series mostly up to about 92 µM; nearly all actives have a fitted effect of over 45% in size
Outline: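 Counter screen run in HepG2-CYP2B6-hCAR cells: 4 hr settle, compound titration (15 concentrations) with 50 nM CITCO, 23 hr at 37 C/5% CO2, CellTiter-Fluor fluorescence.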

[17] = target: Nuclear receptor subfamily 1 group I member 3 (Homo sapiens) (UniProt Q14994); assay: qHTS assay to identify small molecule agonists of the constitutive androstane receptor (CAR) signaling pathway (AID 1224839); also: series mostly up to about 92 µM; nearly all actives have a fitted effect of over 15% in size
Outline: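 A 15-concentration quantitative screen uses HepG2 cells co-transfected stably with human CAR and CYP2B6-2.2kb reporter. Treatment lasts 24 h with 0.75 uM PK11195 final present; ONE-Glo luminescence is the signal.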
% is scaled to controls: 0 for no effect and ±100 for the full control effect.

CC(C)Cn1cnc2c1c(=O)n(C)c(=O)n2C
inactive: Potency [1] | outcome [2] | outcome [3] | outcome [4] | outcome [5] | outcome [6] | Potency [7] | outcome [8] | outcome [9] | outcome [10] | outcome [11] | outcome [12] | outcome [13]

CN(C)CCOC(=O)C(c1ccccc1)C1(O)CCCC1 (stereo unspecified)
inactive: Potency [1] | outcome [2] | outcome [3] | Potency [14] | outcome [5] | Potency [15] | outcome [6] | outcome [16] | Potency [7] | Potency [17] | outcome [8] | outcome [9] | outcome [10] | outcome [11] | outcome [13]

O=C1c2ccccc2C(=O)c2cc(Cl)ccc21
inactive: activation [1] 2.02% [at 6.98 µM] | activity change, negative = cytotoxicity [2] 5.38% [at 6.97 µM] | activity change, negative = cytotoxicity [3] 3.77% [at 8.39 µM] | activity, negative = inhibition [4] 30% [at 8.39 µM] | activity change, negative = inhibition [15] 0.579% [at 10.5 µM] | viability change, negative = cytotoxic [6] -1.2% [at 8.39 µM] | activity change, negative = cytotoxicity [16] 2.26% [at 8.39 µM] | activity, negative = inhibition [7] 54.9% [at 8.39 µM] | activation [17] 8.38% [at 8.39 µM] | viability change, negative = cytotoxic [8] 5.77% [at 8.39 µM] | activation [9] -6.72% [at 8.39 µM] | activity change, negative = cytotoxicity [10] 10.7% [at 6.97 µM] | activation (H2AX phosphorylation) [11] 2.59% [at 14 µM] | activation [12] -0.0803% [at 7.01 µM] | activity change, negative = cytotoxicity [13] 4.41% [at 14 µM]

[O]=[Mo](=[O])=[O]
inactive: activation [1] 0.58% [at 15.8 µM] | activity change, negative = cytotoxicity [2] -1.21% [at 15.8 µM] | activity change, negative = cytotoxicity [3] 3.04% [at 19 µM] | activity, negative = inhibition [4] 8.42% [at 19 µM] | activity change, negative = inhibition [15] 0.269% [at 23.6 µM] | viability change, negative = cytotoxic [6] -3.23% [at 19 µM] | activity change, negative = cytotoxicity [16] -0.0508% [at 19 µM] | activity, negative = inhibition [7] -9.59% [at 19 µM] | activation [17] -3.75% [at 19 µM] | viability change, negative = cytotoxic [8] -2.25% [at 19 µM] | activation [9] -6.48% [at 19 µM] | activity change, negative = cytotoxicity [10] -18.3% [at 15.8 µM] | activation (H2AX phosphorylation) [11] -3.3% [at 31.6 µM] | activation [12] -0.622% [at 15.8 µM] | activity change, negative = cytotoxicity [13] -2.98% [at 31.6 µM]

C#CCN[C@@H]1CCc2ccccc21
inactive: Potency [1] | outcome [2] | outcome [3] | Potency [14] | outcome [5] | Potency [15] | outcome [6] | outcome [16] | Potency [7] | Potency [17] | outcome [8] | outcome [9] | outcome [10] | outcome [11] | outcome [12] | outcome [13]

CCO[Si](CC)(OCC)OCC
inactive: Potency [1] | outcome [2] | outcome [3] | outcome [4] | outcome [6] | outcome [16] | Potency [17] | outcome [8] | outcome [9] | outcome [10] | outcome [11] | outcome [12]

CO[Si](CCCn1c(=O)n(CCC[Si](OC)(OC)OC)c(=O)n(CCC[Si](OC)(OC)OC)c1=O)(OC)OC
inactive: Potency [1] | outcome [2] | outcome [3] | Potency [14] | outcome [5] | Potency [15] | outcome [6] | outcome [16] | Potency [7] | Potency [17] | outcome [8] | outcome [9] | outcome [11] | outcome [12] | outcome [13]

C/C=C(\C)C(C)=O
inactive: Potency [1] | outcome [2] | outcome [3] | Potency [14] | outcome [5] | Potency [15] | outcome [6] | outcome [16] | Potency [17] | outcome [8] | outcome [9] | outcome [11] | outcome [12] | outcome [13]

COCCc1ccccn1
inactive: Potency [1] | outcome [3] | outcome [4] | Potency [14] | outcome [5] | Potency [15] | outcome [6] | outcome [16] | Potency [7] | Potency [17] | outcome [8] | outcome [9] | outcome [10] | outcome [11] | outcome [12] | outcome [13]
